In PubChem BioAssay (Tox21) one finds Potency data, which are given here for 24 compounds.

Experiment [1] deals with Peroxisome proliferator-activated receptor delta (Homo sapiens) (UniProt Q03181). Put plainly: qHTS assay to identify small molecule agonists of the peroxisome proliferator-activated receptor delta (PPARd) signaling pathway (AID 743212; calls by dose curve; note: potency is the fitted concentration of half-maximal effect). The gist of the method:
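Steps: seed PPARd-bla HEK293H cells; incubate 5 h, 37 C, 5% CO2; add compounds in DMSO; incubate, 37 C; add LiveBLAzer B/G FRET substrate; hold 2 h at room temperature; measure fluorescence.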

Experiment [2] shares this target. Put plainly: qHTS assay to identify small molecule antagonists of the peroxisome proliferator-activated receptor delta (PPARd) signaling pathway (AID 743215; active = well fitted inhibition curve with a large enough effect in the signal ratio in the repeat runs, not every such curve was filed as active; the % refers to the signal ratio;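 note: cells stimulated with agonist L165041 at 300 nM final during compound exposure; series mostly up to about 62 µM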). The gist of the method:
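Screen format: qHTS, antagonist mode. HEK293H PPARd-bla cells received compound and 300 nM L165041 (final), 17 h, 37 C. Beta-lactamase detected via FRET substrate fluorescence, 2 h, room temperature.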

Experiment [3] is described as follows: qHTS assay to identify small molecule agonists of the farnesoid-X-receptor (FXR) signaling pathway - cell viability counter screen (AID 743218). Note: nearly all actives have a fitted effect of over 45% in size. Note: potency is the fitted concentration of half-maximal effect. The gist of the method: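 Same-well cytotoxicity check on FXR-UAS-bla HEK 293T cells: 5 h attachment, 16 h compound at 37 C, CellTiter-Glo luminescence read at room temperature after 30 min.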
Experiment [4] can be described thus: qHTS assay to identify small molecule antagonists of the farnesoid-X-receptor (FXR) signaling pathway - cell viability counter screen (AID 743221; active = well fitted cell-killing curve with a large enough effect in the repeat runs, not every such curve was filed as active; note: nearly all actives have a fitted effect of over 50% in size; note: potency is the fitted concentration of half-maximal effect). The essentials:
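Cytotoxicity counter screen run in the FXR-bla reporter wells: HEK 293T cells exposed to compound with 50 uM (final) chenodeoxycholic acid for 16 h, 37 C, then viability measured by CellTiter-Glo luminescence after 30 min, room temperature.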

Experiment [5] has as its target Vitamin D3 receptor (Homo sapiens) (UniProt P11473). Nature of the experiment: qHTS assay to identify small molecule agonists of the vitamin D receptor (VDR) signaling pathway (AID 743222; calls by dose curve; note: potency is the fitted concentration of half-maximal effect). The gist of the method: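 Using LiveBLAzer B/G FRET detection, agonism was scored in VDR-bla cells exposed overnight (16 h, 37C) to DMSO-dissolved compounds; substrate incubation was 2 h at room temperature.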

The target is the same in experiment [6]. Nature of the experiment: qHTS assay to identify small molecule antagonists of the vitamin D receptor (VDR) signaling pathway (AID 743223; active = well fitted inhibition curve with a large enough effect in the signal ratio in the repeat runs, not every such curve was filed as active; the % refers to the signal ratio; note: potency is the fitted concentration of half-maximal effect). The gist of the method: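 Antagonist mode: compound added to VDR-bla cells alongside agonist 1alpha,25-dihydroxyvitamin D3 (3 nM final), incubation 16 h at 37C. Read-out is LiveBLAzer FRET fluorescence, 2 h at room temperature.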

Experiment [7] is described as follows: qHTS assay to identify small molecule agonists of the peroxisome proliferator-activated receptor delta (PPARd) signaling pathway - cell viability counter screen (AID 743211). Note: nearly all actives have a fitted effect of over 55% in size. Note: potency is the fitted concentration of half-maximal effect. The essentials: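 Viability was measured as CellTiter-Glo luminescence (30 min, room temperature) in the same wells as the beta-lactamase readout. GeneBLAzer PPARd UAS-bla HEK293H cells received compound after 5 h plating and were incubated 17 h at 37 C.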

Experiment [8] can be described thus: qHTS assay to identify small molecule antagonists of the peroxisome proliferator-activated receptor delta (PPARd) signaling pathway - cell viability counter screen (AID 743213). Note: nearly all actives have a fitted effect of over 50% in size. The gist of the method: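 PPARd-bla HEK293H cells (3000/well) got compound plus 300 nM L165041 agonist for 17 h at 37 C. Viability in the same wells came from CellTiter-Glo luminescence after 30 min at room temperature.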

In experiment [9] the target is Bile acid receptor (Homo sapiens) (UniProt Q96RI1). Nature of the experiment: qHTS assay to identify small molecule antagonists of the farnesoid-X-receptor (FXR) signaling pathway (AID 743217; active = well fitted inhibition curve with a large enough effect in the signal ratio in the repeat runs, not every such curve was filed as active; the % refers to the signal ratio). The gist of the method: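 Quantitative HTS, beta-lactamase reporter format: FXR-UAS-bla HEK 293T cells co-treated 16 h at 37 °C with compounds and 50 uM final chenodeoxycholic acid, then read by B/G FRET fluorescence.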
Bile acid receptor (Homo sapiens), sequence (Q96RI1 whole entry, looked up): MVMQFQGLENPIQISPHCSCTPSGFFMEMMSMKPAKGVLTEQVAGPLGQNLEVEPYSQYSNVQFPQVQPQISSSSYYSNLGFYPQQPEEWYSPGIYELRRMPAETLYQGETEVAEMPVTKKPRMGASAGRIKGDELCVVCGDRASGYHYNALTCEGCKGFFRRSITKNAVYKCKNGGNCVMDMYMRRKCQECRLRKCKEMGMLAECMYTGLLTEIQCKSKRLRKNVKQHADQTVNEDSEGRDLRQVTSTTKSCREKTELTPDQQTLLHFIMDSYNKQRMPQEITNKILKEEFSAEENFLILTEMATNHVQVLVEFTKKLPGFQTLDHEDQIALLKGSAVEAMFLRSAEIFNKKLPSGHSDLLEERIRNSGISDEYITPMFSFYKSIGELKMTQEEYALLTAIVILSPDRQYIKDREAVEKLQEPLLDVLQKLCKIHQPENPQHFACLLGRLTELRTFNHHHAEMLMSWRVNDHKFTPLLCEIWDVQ

The target is the same in experiment [10]. Nature of the experiment: qHTS assay to identify small molecule agonists of the farnesoid-X-receptor (FXR) signaling pathway (AID 743220; active = well fitted activation curve with a large enough effect in the signal ratio in the repeat runs, not every such curve was filed as active; the % refers to the signal ratio). The essentials:
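FXR-UAS-bla HEK 293T cells carrying a UAS-driven beta-lactamase reporter were plated for 5 h at 37C/5% CO2, then exposed to DMSO-dissolved Tox21 10K compounds for 16 h at 37C. A LiveBLAzer B/G FRET substrate was loaded for 2 h at room temperature before fluorescence reading.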

SMILES strings stand for the structures. Records with an inconclusive call do not appear. Activity calls are given as the source filed them. Unless noted, calls come from the whole dose curve; as a rule, active = well fitted curve in the direction sought with a large enough effect in the repeat runs; inconclusive = weak or mixed curves; inactive = no such curve, though single readings can be large; an effect the other way counts as inactive or inconclusive.

Vitamin D3 receptor (Homo sapiens), sequence (P11473 whole entry, looked up): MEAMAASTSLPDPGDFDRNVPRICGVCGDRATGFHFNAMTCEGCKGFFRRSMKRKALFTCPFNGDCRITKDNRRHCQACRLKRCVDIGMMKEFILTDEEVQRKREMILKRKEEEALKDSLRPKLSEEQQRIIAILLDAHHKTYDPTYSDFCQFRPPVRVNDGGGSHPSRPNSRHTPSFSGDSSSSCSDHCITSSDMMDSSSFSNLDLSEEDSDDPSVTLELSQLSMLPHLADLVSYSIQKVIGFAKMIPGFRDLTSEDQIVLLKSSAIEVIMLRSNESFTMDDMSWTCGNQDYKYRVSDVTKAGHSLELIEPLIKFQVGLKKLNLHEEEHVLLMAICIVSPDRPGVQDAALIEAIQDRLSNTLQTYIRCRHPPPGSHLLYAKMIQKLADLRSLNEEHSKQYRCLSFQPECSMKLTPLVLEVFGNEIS
Peroxisome proliferator-activated receptor delta (Homo sapiens), sequence (Q03181 whole entry, looked up): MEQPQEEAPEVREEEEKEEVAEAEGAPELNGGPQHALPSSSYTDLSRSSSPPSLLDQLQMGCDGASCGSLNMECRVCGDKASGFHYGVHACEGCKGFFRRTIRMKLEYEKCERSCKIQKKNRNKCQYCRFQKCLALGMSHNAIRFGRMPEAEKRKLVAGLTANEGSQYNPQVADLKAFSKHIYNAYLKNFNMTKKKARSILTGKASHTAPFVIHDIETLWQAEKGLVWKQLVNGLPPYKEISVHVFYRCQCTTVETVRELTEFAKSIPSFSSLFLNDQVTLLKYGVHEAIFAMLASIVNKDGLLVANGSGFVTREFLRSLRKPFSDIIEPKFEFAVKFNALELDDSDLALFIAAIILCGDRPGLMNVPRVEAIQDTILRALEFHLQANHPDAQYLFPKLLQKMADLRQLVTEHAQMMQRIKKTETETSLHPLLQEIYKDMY

`CCCCN1CCCC[C@H]1C(=O)Nc1c(C)cccc1C`: the Potency entry in experiment [1], in [2], in [3], in experiment [4], in experiment [5] and in experiment [6] was “inactive” each time.

As to `O=C(Nc1cccc([N+](=O)[O-])c1)c1cc2ccccc2cc1O`, the Potency entry in experiment [1], in experiment [3] and in experiment [5] was “inactive” in each case.

In the case of `COc1cc(-c2nc(NC(=O)c3cc4cc(C)cc(C)c4n3CC(=O)O)sc2CCC2CCCCC2)c(OC)cc1Cl`, the Potency in experiment [7] was 10 µM (active); in [3], 12.7 µM (active); in experiment [4] it was 14.2 µM (active).

As for `CC(=O)SC[C@@H](Cc1ccccc1)C(=O)NCC(=O)OCc1ccccc1`, the Potency result in [1], in [2], in experiment [3] and in experiment [4] was “inactive” throughout.

On to `Cc1oc(-c2ccccc2)nc1CCC(=O)c1ccc(CC2SC(=O)NC2=O)cc1` (stereo not given), for which the Potency result in experiment [7], in experiment [3], in experiment [4] and in [6] was “inactive” throughout.

Regarding `C/C=C(\C)C(=O)OCc1ccccc1`, the Potency entry in experiment [7], in experiment [3], in [4], in experiment [5] and in [6] was “inactive” throughout.

For the compound `Oc1ccc(N=Nc2ccccc2)cc1`, the Potency result in experiment [1], in experiment [2], in [3] and in experiment [4] was “inactive” each time.

Consider `CCC1OCC(COc2ccc(Oc3ccccc3)cc2)O1` (stereo not given), for which the Potency entry in experiment [7], in experiment [4], in experiment [5] and in experiment [6] was “inactive” in each case.

`NNc1nc(-c2ccc(N)cc2)cs1`: the Potency result in experiment [1], in experiment [8], in experiment [2], in experiment [9], in experiment [10] and in [4] was “inactive” in each case. The Potency entry in experiment [5] and in [6] was “inactive” throughout. Moreover, the Potency in [3] was 6.92 µM (active).

As for `O=C1CCCc2c1cc1ccc3cccc4ccc2c1c34`, the Potency in [1] was 49.6 µM (active); in [5], 19.7 µM (active). Moreover, the Potency result in experiment [8], in experiment [4] and in experiment [6] was “inactive” in each case.

Take `Oc1ccc2c(c1)-c1ccccc1C2`: the Potency entry in experiment [1], in experiment [8], in experiment [2], in experiment [3], in [10] and in experiment [4] was “inactive” each time. For the same compound, the Potency result in experiment [5] and in experiment [6] was “inactive” each time.

With `COc1ccc(C(=O)/C(Br)=C\C(=O)O)cc1`, the Potency result in experiment [7], in experiment [3] and in experiment [4] was “inactive” throughout.

For the compound `CCN1/C(=C/C=C/c2sc3ccccc3[n+]2CC)Sc2ccccc21`, in experiment [7], the Potency was 14.6 µM (active). In addition, the Potency entry in experiment [10] was “inactive”.

Take `CSc1ccc(C(=O)c2[nH]c(=O)[nH]c2C)cc1`: the Potency result in experiment [1], in [8], in [2], in [3], in [4] and in experiment [5] was “inactive” in each case. For the same compound, the Potency result in experiment [6] is “inactive”.

As to `O=S1(=O)CC(Cl)(Cl)C(Cl)(Cl)C1`, the Potency in experiment [7] is 3.09 µM (active); in experiment [3], 5.49 µM (active); in experiment [4] it was 9.77 µM (active); in experiment [6], 1.74 µM (active). Besides, in experiment [5], the Potency entry is “inactive”.

Take `CCN(CC)CCCC(C)Nc1c2ccc(Cl)cc2nc2ccc(OC)cc12` (stereo not given): the Potency in [7] is 11.9 µM (active); in experiment [3], 13.3 µM (active); in experiment [4] it was 26.6 µM (active).

On to `Cc1cc(O)c(Cl)c(C)c1Cl`, for which the Potency in [7] was 43.6 µM (active); in experiment [3], 49 µM (active); in experiment [4], 49 µM (active). Also, the Potency entry in experiment [5] was “inactive”.

Turning to `CCCCCCCCS(=O)C(C)Cc1ccc2c(c1)OCO2` (stereo not given), in experiment [7], the Potency was 50 µM (active). In addition, the Potency entry in experiment [10] is “inactive”.

Turning to `CCCCCCCCCCCCc1ccc(O)cc1`, the Potency in experiment [7] was 24.5 µM (active); in experiment [3], 34.7 µM (active); in [4] it was 43.6 µM (active); in [6], 13.8 µM (active).

For the compound `O=Cc1cc(O)ccc1Br`, the Potency result in experiment [1], in [2], in experiment [3], in experiment [10], in [4] and in experiment [5] was “inactive” throughout. In addition, the Potency result in experiment [6] was “inactive”.

Turning to `COc1cccc(N)c1`, the Potency entry in experiment [7], in experiment [10], in [4] and in experiment [6] was “inactive” each time.

Regarding `Cc1onc(-c2c(Cl)cccc2Cl)c1C(=O)N[C@@H]1C(=O)N2[C@@H]1SC(C)(C)[C@@H]2C(=O)O`, the Potency result in experiment [7], in experiment [3], in [4] and in experiment [5] was “inactive” throughout.

With `O=c1cccccc1O`, the Potency result in experiment [1], in [3], in [10], in experiment [4] and in experiment [6] was “inactive” each time.

On to `CNCc1cc(F)ccc1Oc1ccc(Cl)c(Cl)c1`, for which the Potency result in experiment [1], in [2], in [4] and in experiment [5] was “inactive” throughout. The Potency in experiment [3] was 49 µM (active).
